Results taken from PubChem BioAssay (NCI).
About 83,000 compounds went through this panel and 20% of them were active in at least one assay; those are over-represented in the sample as a whole.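 Method: cells in 96-well plates; compound added at one concentration; 48 h incubation; percent growth measured; values under 10 scored active.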 Values without a mark were called inactive. Active and inactive are the calls of the source.

What follows are compounds tested on MDA-MB-468 breast (assay: NCI-60 one-dose screen, 48 h (100 = growth as untreated, 0 = no growth, -100 = all killed)). Conditions: 10 µM unless noted.

Row | SMILES | growth
1 | C=CCC(CCCC)(C(=O)OCC)C(=O)OCC | 107%
2 | Cc1cc(NC(=O)NC(=O)c2ccccc2N(C)C)ccc1Oc1ncc(Br)cn1 | -2.54% (active)
3 | Cc1ccc(NC(=O)/C=C/c2ccccc2)c(C(N)=O)c1 | 22.5%
4 | NS(=O)(=O)c1ccc(CCN2C(=O)c3cc(Cl)c(Cl)cc3C2=O)cc1 | 119%
5 | CC(=O)OCC1OC(OCC2OC(OC(C)=O)C(OC(C)=O)C(OC(C)=O)C2OC(C)=O)C(OC(C)=O)C(OC(C)=O)C1OC(C)=O (stereo not given) | 81.3%
6 | Brc1ccc(Cn2nnnc2-c2ccn(-c3ccccc3)n2)cc1 | 71.5%
7 | CN(C)CCOc1ccc(-c2nc3ccc(-c4nc5ccc(N6CCN(C)CC6)cc5[nH]4)cc3[nH]2)cc1 | 40.2%
8 | C/C(=N\N1CC(=O)NC1=O)c1ccc([N+](=O)[O-])o1 | 95.7%
9 | Clc1ccc(Nc2scc3[n+]2CCC3)cc1 | 86.3%
10 | C[n+]1c(/C=C/c2c(O)ccc3ccccc23)ccc2ccccc21 | -16.1% (active)
11 | COc1ccc(-c2cc(-c3ccccc3)nc(N3CCN(CCNc4ccnc5cc(Cl)ccc45)CC3)n2)cc1 | -54.7% (active)
12 | Cc1ccc(S(=O)(=O)N/N=C2\CC3CCC2C3)cc1 (stereo not given) | 110%
13 | CCn1c(=S)sc2c(Nc3ccc(F)cc3)nc(-c3cccnc3)nc21 | 79.8%
14 | O=C(Nc1ccc(F)cc1)Nc1ccc(Br)c(C(F)(F)F)c1 | -5.88% (active)
15 | Cc1ccccc1-c1nc(C(Cl)Cl)nc2cc(-c3ccccc3)nn12 | 52.7%
